Screens (PubChem)
cardiac RTF act = cardiac RTF calcium sensitivity activators, primary screen, biochemical, IANBD-TnC fluorescence, EC20 calcium; 340,000 tested, 0.24% active; activation, % at 7.2 µM; IANBD-labeled TnC RTF fluorescence at EC20 calcium; 0% EC20 calcium, 100% full calcium; Troponin I, cardiac muscle (Homo sapiens) + Troponin T, cardiac muscle (Homo sapiens) + …;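 active = activation above the mean over all tested compounds plus 3 SD, cut at about 30% in these data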;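 also: rise in fluorescence read as greater calcium sensitivity of cardiac thin filaments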
LANA-H2A inh = blockers of LANA interaction with H2A/H2B – biochemical, FP readout, HTS, primary screen | Protein LANA1 (Human herpesvirus 8 type P (isolate GK18)), Q9QR71 | cell-free LANA-H2A/H2B peptide, fluorescence polarization | inhibition, % (no concentration beside the values) | 320,000 tested, 0.6% active | AID 2629, 2010; in the data active = inhibition mostly above about 10%, no sharp cut-off; inactive = mostly below about 6.7%
Keap1-Nrf2 PPI = Keap1-Nrf2 protein-protein interaction inhibitors, primary screen, biochemical, fluorescence polarization, single point; Keap1 Kelch-Nrf2 peptide fluorescence polarization, 1536-well; inhibition, % at 9.4 µM; 340,000 tested, 0.15% active; in the data active = inhibition above about 12%;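 also: human Keap1 Kelch domain with fluorescein labeled Nrf2 9mer peptide probe; 0% = neutral control wells and 100% = peptide positive control; higher means more block of Keap1 binding to Nrf2 peptide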
LANA DNA inh = inhibitors of KSHV C-LANA binding to DNA, primary screen, biochemical, fluorescence polarization, FAM-LBS DNA, MBP-C-LANA, single point; Kaposi's sarcoma herpesvirus LANA C-terminal domain (residues 932-1162) DNA binding; inhibition, % at 9 µM; 340,000 tested, 0.078% active;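 active = highest replicate inhibition at or above 60% at 9 µM, even if other replicates fall short; inactive = all replicates below 60% inhibition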;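 also: 0% = neutral control wells and 100% = 4 µM acridine orange control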
Cardiac RTF inh = cardiac RTF calcium sensitivity inhibitors, primary screen, biochemical, IANBD-TnC fluorescence, EC70 calcium; Troponin I, cardiac muscle (Homo sapiens) + Troponin T, cardiac muscle (Homo sapiens) + …; IANBD-labeled cardiac RTF, Ca2+ fluorescence; inhibition, % at 7.15 µM; 340,000 tested, 0.12% active;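 active = inhibition above the mean inhibition of all tested compounds plus 3 SD, cut at about 17% in these data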;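 also: assay run at fixed EC70 calcium of 1.6 mM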
eLon inh = inhibitors of E. coli Lon protease, primary screen, biochemical, fluorescence polarization | P0A9M0 | purified E. coli Lon protease | inhibition, % at 7.94 µM | 360,000 tested, 0.42% active | AID 602123, 2011; in the data active = inhibition above about 13%, passing the limit was not always enough;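 also: 0% = enzyme with probe and DMSO and 100% = no enzyme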
Target sequence (P0A9M0 whole entry, looked up): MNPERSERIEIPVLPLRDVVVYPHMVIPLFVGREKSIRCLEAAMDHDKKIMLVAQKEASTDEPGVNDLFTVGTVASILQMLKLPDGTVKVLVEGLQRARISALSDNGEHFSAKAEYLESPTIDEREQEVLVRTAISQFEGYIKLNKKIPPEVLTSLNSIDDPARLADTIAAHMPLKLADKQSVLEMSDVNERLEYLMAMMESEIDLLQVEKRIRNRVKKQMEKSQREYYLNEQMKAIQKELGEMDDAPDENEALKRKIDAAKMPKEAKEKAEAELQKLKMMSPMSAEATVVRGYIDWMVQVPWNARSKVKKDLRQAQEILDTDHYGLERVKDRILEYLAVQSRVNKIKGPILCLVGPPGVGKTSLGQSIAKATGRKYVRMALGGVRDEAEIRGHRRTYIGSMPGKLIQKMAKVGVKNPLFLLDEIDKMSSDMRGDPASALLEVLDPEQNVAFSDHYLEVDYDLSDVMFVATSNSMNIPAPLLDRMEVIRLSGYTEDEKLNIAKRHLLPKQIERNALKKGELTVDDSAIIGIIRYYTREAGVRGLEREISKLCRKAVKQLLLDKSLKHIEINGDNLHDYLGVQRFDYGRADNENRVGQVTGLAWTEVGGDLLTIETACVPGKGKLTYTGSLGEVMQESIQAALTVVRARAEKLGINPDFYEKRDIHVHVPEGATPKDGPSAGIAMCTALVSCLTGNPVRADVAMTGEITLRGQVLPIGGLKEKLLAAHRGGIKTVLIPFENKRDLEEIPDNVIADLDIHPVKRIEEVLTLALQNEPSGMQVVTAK
* = called active by the depositor; i = inactive; x = not tested or not shown; + = active, no number. Sampled rows, rich in hits. Any-hit rate of the full collection: about 1.3%.

SMILES	cardiac RTF act	LANA-H2A inh	Keap1-Nrf2 PPI	LANA DNA inh	Cardiac RTF inh	eLon inh
O=C(CSc1ccccc1F)Nc1ccc(N2CCOCC2)cc1	-9.4	18.1*	-0.9	-0.8	5.3	8.2
O=C(CCc1nc2ccccc2[nH]1)Nc1ccccc1	-2.5	x	-3.9	0.8	-5.7	-5.1
CN(Cc1ccc(F)cc1)C(=O)c1cc(COc2ccc(F)cc2F)on1	-5.1	-6.1	1.9	-0.6	-3.9	-1.3
CCOc1ccc2c(c1)c1nc3ccccc3nc1n2C	-5.0	38.9*	-59.9	14.9	-0.9	18.1
COc1cccc(NS(=O)(=O)c2ccc3c(c2)C2C=CCC2C(c2ccc(C(=O)O)cc2)N3)c1 (stereo unspecified)	-22.4	3.1	6.7	103.6*	11.3	4.7
CS(=O)(=O)N1CCN(c2ccc(NC(=O)c3ccc(-c4ccc(Cl)cc4)o3)cc2)CC1	-4.5	-11.7	-0.7	1.5	-6.7	3.6
O=C(Oc1cccc([N+](=O)[O-])c1)C1CCN(C(=O)c2ccc(F)cc2)CC1	-0.9	-1.4	-10.2	-0.3	-3.1	7.3
Cn1nc([N+](=O)[O-])nc1Oc1ccccc1C(=O)N1CCOCC1	-1.6	+	-2.0	1.1	-3.9	0.9
CCOC(=O)c1sc2nc3c(SCC(=O)O)cc(C(=O)c4cc(F)ccc4O)cn3c(=O)c2c1C	-21.8	21.6*	-0.1	-0.1	-1.6	-9.3
COc1ccccc1NC(=O)CN1C(=O)COc2ccc(S(=O)(=O)N3CCCCCC3)cc21	-2.5	3.8	5.0	-0.7	-4.7	-8.9
CN(Cc1cccs1)C(=O)c1ccc(Cl)c(S(=O)(=O)N2CCCCCC2)c1	2.2	-0.1	-5.7	-1.5	-1.0	14.4
O=C(Nc1ccc([N+](=O)[O-])cc1)C1C(c2ccccc2)=C1c1ccccc1	0.8	17.7*	-4.2	-1.5	-7.5	-2.3
CC1(OC(=O)C2CCCC2)C(=O)C=C2C=C(c3ccsc3)OC=C2C1=O (stereo unspecified)	-4.9	0.1	-2.3	77.7*	-12.5	-34.4
O=C(CSc1ccc(C(F)(F)F)cc1[N+](=O)[O-])Nc1ccccc1	0.0	2.7	-5.2	0.9	-2.4	36.7*
Cc1ccc(C(=O)OCC(=O)c2c[nH]c3ccccc23)cc1NC(=O)c1ccco1	1.7	+	-6.8	3.7	-9.9	-2.5
OC(C#CCN1CCCC1)(c1ccccc1)c1cccnc1 (stereo unspecified)	x	26.7*	1.4	0.0	x	8.3
CCc1cc(=O)oc2cc(C)cc(OCC(=O)NC3CC3)c12	-7.4	-1.1	-0.9	-0.7	-4.4	-0.1
CSc1ccc(Cl)c(C(=O)NNC(=O)c2cccs2)c1	4.7	-5.5	0.1	1.0	-7.7	-1.7
Cc1cc(C)cc(NS(=O)(=O)c2ccc3[nH]c(=O)ccc3c2)c1	-3.3	2.5	-8.2	0.0	-4.9	-1.0
C/C(=C\C=C(C#N)C#N)c1cc(C#N)c(N)o1	149.3*	x	-127.4	-30.1	-195.2	-64.0
CCOc1ccc(OCC)c(NC(=O)CN2CCN(CC)CC2)c1	2.8	3.4	-0.6	1.0	-8.4	2.9
O=c1oc2cc(O)ccc2cc1-c1nc2c(s1)CCc1ccccc1-2	897.4*	1.5	-1.8	16.0	i	x
O=C(NN1C(=O)/C(=C/c2cc([N+](=O)[O-])ccc2O)SC1=S)c1ccccc1O	x	-2.0	x	x	x	x
O=C(Nc1ccc(C(=O)O)cc1)Nc1ccc([N+](=O)[O-])cc1	-1.7	-3.2	3.0	2.5	-6.0	-4.4
CCN1C(=O)/C(=C/C=C2\N(CC)c3cc(S(=O)(=O)N(C)C)ccc3N2c2ccccc2)SC1=S	166.2*	-1.8	-11.9	-2.7	-176.3	-259.3
SMILES	cardiac RTF act	LANA-H2A inh	Keap1-Nrf2 PPI	LANA DNA inh	Cardiac RTF inh	eLon inh
Cc1ccc(C(=O)N2CCCC(CCC(=O)N3CCN(c4ccccn4)CC3)C2)cn1 (stereo unspecified)	2.4	10.5*	-1.1	-0.2	0.3	7.3
Cc1noc(C)c1COC(=O)C1CCN(S(=O)(=O)c2c(Cl)cccc2Cl)CC1	-5.0	-2.2	1.8	0.5	-4.8	14.0
Cc1cccc(-n2nnnc2SCC(=O)NCC2(N3CCOCC3)CCCCC2)c1C	-0.2	+	-5.4	-0.1	-4.1	-4.3
CC1=CC2=NC(=O)/C(=C\c3cc(C)n(-c4cccc(Cl)c4)c3C)C(=N)N2O1	-6.4	0.1	-2.5	-0.1	-11.3	1.5
O=C(O)c1cc(NC(=O)c2ccccc2F)cc(NC(=O)c2ccccc2F)c1	-1.7	3.9	2.1	-0.7	-0.1	2.2
C=CCc1ccccc1OCC(O)CN1C(=O)c2ccccc2C1=O (stereo unspecified)	2.9	12.7*	-5.7	0.7	-1.6	-1.9
CN1CCN(c2ccc(NC(=O)c3ccc(-c4ccc(Cl)cc4)o3)cc2)CC1	6.1	65.6*	-2.2	-0.6	-5.4	-3.7
Cc1ccc(N2CCN(C(=O)C3CCC(=O)N(Cc4ccc(Cl)cc4)C3)CC2)c(C)c1 (stereo unspecified)	-6.0	-1.5	-1.8	0.3	3.0	-8.9
Cc1ccn2nc(C(=O)OCC(=O)N(CC(C)C)C3CCS(=O)(=O)C3)nc2n1 (stereo unspecified)	-6.1	80.3*	-0.2	-0.3	1.4	-1.8
COc1ccccc1CC(=O)N(Cc1ccccc1)c1ccc(C)cc1	3.7	22.0*	0.5	-1.5	0.3	-11.1
C/C(=N\NC(=O)c1cc(C)nc2ccccc12)c1ccc([N+](=O)[O-])cc1	-0.5	4.1	-0.2	0.3	-10.7	-4.3
O=C(CCCOc1ccccc1)Nc1ccc(Cl)c(S(=O)(=O)N2CCOCC2)c1	-1.7	0.6	3.0	2.3	3.6	1.5
O=C(CN1C(=O)C2CCCN2C(=O)c2ccccc21)Nc1ccccc1-n1cccc1 (stereo unspecified)	x	30.0*	x	x	x	x
CNC(=S)N1CCN(C(=O)C2CCCO2)CC1 (stereo unspecified)	0.1	4.5	-1.0	-1.4	-5.8	2.4
CCC(CC)=N/N=C/c1c(O)n(CC)c2cc(C3=NNC(=O)CC3)ccc12	2.3	-4.2	-0.5	-1.0	-4.8	-2.6
Cc1ccc(S(=O)(=O)/C(C#N)=C/c2c[nH]c3ccccc23)cc1	-3.2	16.7*	3.5	0.7	-2.5	-3.6
